ChEMBL document CHEMBL3988442, “University of Dundee, Small-Polar-MMV Screening Library” (2021)

Legend:
[1] = target: T1, Aspartate--tRNA(Asp/Asn) ligase (Mycobacterium tuberculosis (strain ATCC 25618 / H37Rv)) (UniProt P9WFW3); assay: Assay for Asp RNA synthetase-1 from Mycobacterium tuberculosis; type: functional; parameters: scale not given: direction of the effect not stated beside the values; conditions: 30 µM; note: in the data most compounds retested in dose-response had high values
T1 sequence (whole entry): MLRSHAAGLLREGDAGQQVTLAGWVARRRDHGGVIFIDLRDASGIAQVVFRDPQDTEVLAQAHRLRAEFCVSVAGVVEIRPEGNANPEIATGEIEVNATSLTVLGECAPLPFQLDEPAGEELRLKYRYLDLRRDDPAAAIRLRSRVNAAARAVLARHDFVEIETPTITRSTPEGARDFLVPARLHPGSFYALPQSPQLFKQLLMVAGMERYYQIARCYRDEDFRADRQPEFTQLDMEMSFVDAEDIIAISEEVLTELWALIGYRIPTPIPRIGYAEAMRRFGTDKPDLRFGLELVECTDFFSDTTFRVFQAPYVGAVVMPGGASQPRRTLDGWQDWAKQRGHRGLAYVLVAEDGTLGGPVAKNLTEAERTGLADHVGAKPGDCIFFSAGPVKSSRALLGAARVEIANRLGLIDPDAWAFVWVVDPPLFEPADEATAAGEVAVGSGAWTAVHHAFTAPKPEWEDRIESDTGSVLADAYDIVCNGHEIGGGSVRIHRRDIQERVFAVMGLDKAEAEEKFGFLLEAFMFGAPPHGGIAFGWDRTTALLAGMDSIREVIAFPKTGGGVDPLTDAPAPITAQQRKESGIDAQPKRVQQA

[2] = target: Shiga toxin 2 (Escherichia coli O157:H7) (UniProt P09385+P09386); assay: E. coli 0.157:H7 Shiga Toxin SOP - stx2 screening assay; type: functional; parameters: scale not given: direction of the effect not stated beside the values; conditions: 30 µM

Question: What does the source list for CN(C)CCNC(=O)c1cc(-c2cnc(N3CCCC3)nc2)cn1C?
Answer: Percent Effect [1]: -0.309%; Percent Effect [2]: -17.7%

Question: How did the Percent Effect [1] turn out when CCc1c(C)nn(CCNC(=O)C2CCCN(C(=O)N(C)C)C2)c1C (stereo unspecified) was run?
Answer: Its Percent Effect is -4.11%.

Question: What about the Percent Effect [2] of the same molecule?
Answer: Its Percent Effect is 20%.

Question: Which results are given for c1nc2n(n1)CC(NCc1nc(-c3ccsc3)no1)CC2 (stereo unspecified)?
Answer: Percent Effect [1]: 4.69%; Percent Effect [2]: 10.5%

Question: What does the source list for Cc1cc(CN2CCN(c3ccc4nncn4n3)C(C)C2)no1 (stereo unspecified)?
Answer: Percent Effect [1]: -3.98%; Percent Effect [2]: -29.9%

Question: With O=C(CN1CCc2c(ncn2C2CC2)C1)NC1CC1 as the molecule, how does the Percent Effect [1] read?
Answer: The Percent Effect was -0.0146%.

Question: And the Percent Effect [2]?
Answer: Its Percent Effect is 5.91%.

Question: What does the source list for COc1ccc(OCc2nc(C(=O)N3CC[C@H](O)[C@@H](O)C3)co2)cc1?
Answer: Percent Effect [1]: -0.903%; Percent Effect [2]: 8.98%

Question: Which results are given for Cc1cc(N2CCN(CCO)CC2)nc(-c2ccncc2)n1?
Answer: Percent Effect [1]: 1.26%; Percent Effect [2]: -27.4%

Question: Which results are given for CC(C)c1csc(C2CCCN(C(=O)c3ncccn3)C2)n1 (stereo unspecified)?
Answer: Percent Effect [1]: -2.21%; Percent Effect [2]: -20%

Question: CCc1ccccc1C(=O)N1CCN(S(C)(=O)=O)[C@@H](C)C1 was tested. Which Percent Effect [1] did it give?
Answer: The Percent Effect was 0.259%.

Question: And the Percent Effect [2]?
Answer: Its Percent Effect is -3%.

Question: What does the source list for CC(=O)c1cccc(NC(=O)COc2c(C)n(C)ccc2=O)c1?
Answer: Percent Effect [1]: 1.07%; Percent Effect [2]: -59.3%

Question: For CS(=O)(=O)c1ccccc1C(=O)NCCCN1CCc2ccccc2C1, which Percent Effect [1] is on record?
Answer: The Percent Effect was -6.45%.

Question: And the Percent Effect [2]?
Answer: The Percent Effect was -24.7%.

Question: How did the Percent Effect [1] turn out when CCn1cc(NC(=O)NCC(O)COc2cccc(F)c2)cn1 (stereo unspecified) was run?
Answer: Its Percent Effect is 1.57%.

Question: And the Percent Effect [2]?
Answer: Its Percent Effect is 20.1%.

Question: Which results are given for COCCN1C[C@@H]2CN(Cc3ccsc3)CCC[C@]2(C(=O)O)C1?
Answer: Percent Effect [1]: 2.26%; Percent Effect [2]: -14.2%

Question: Which Percent Effect [1] does the source give for CC1(C)OCC(CNC(=O)c2cnn(-c3cc(Cl)ccc3Cl)c2N)O1 (stereo unspecified) here?
Answer: The Percent Effect was -2.66%.

Question: And the Percent Effect [2]?
Answer: Its Percent Effect is 17.5%.

Question: How did the Percent Effect [1] turn out when Cc1c(F)cc(C(=O)O)cc1S(=O)(=O)Nc1cccc(C(F)F)c1 was run?
Answer: The Percent Effect was -0.0333%.

Question: And the Percent Effect [2]?
Answer: Its Percent Effect is 12.3%.

Question: With Cc1nc([C@@H]2C[C@@H]3CCN(C(=O)c4ccnnc4)C[C@H]3O2)sc1C as the molecule, how does the Percent Effect [1] read?
Answer: The Percent Effect was 4.24%.

Question: What about the Percent Effect [2] of the same molecule?
Answer: Its Percent Effect is -9.81%.

Question: Which results are given for CC(C)(CNC(=O)CCOc1cccc(F)c1)C(N)=O?
Answer: Percent Effect [1]: -0.256%; Percent Effect [2]: 29.6%

Question: With COC(=O)C(NC(=O)C(C)C)c1cc(F)ccc1F (stereo unspecified) as the molecule, how does the Percent Effect [1] read?
Answer: The Percent Effect was -0.455%.

Question: What about the Percent Effect [2] of the same molecule?
Answer: The Percent Effect was 15.2%.
